The source of these data is PMC4336329 (PLoS ONE, 2015).

Screen size: about 310,000 compounds; about 14,000 (4.5%) showed an effect of 50% or more. Effects have a minus sign here. Many of the other results were omitted from the sample, so strong results are more common in it than they were.
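Also: peak tail current of the secondary pulse compared with the same well before compound.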

The target of this assay is human ether-à-go-go-related gene (hERG) potassium channel (human, UniProt Q12809). The experiment in a line: primary screen, population patch clamp on CHO cells stably expressing hERG; higher = less effect of the substance.
Chain of human ether-à-go-go-related gene (hERG) potassium channel (Q12809 whole entry, looked up): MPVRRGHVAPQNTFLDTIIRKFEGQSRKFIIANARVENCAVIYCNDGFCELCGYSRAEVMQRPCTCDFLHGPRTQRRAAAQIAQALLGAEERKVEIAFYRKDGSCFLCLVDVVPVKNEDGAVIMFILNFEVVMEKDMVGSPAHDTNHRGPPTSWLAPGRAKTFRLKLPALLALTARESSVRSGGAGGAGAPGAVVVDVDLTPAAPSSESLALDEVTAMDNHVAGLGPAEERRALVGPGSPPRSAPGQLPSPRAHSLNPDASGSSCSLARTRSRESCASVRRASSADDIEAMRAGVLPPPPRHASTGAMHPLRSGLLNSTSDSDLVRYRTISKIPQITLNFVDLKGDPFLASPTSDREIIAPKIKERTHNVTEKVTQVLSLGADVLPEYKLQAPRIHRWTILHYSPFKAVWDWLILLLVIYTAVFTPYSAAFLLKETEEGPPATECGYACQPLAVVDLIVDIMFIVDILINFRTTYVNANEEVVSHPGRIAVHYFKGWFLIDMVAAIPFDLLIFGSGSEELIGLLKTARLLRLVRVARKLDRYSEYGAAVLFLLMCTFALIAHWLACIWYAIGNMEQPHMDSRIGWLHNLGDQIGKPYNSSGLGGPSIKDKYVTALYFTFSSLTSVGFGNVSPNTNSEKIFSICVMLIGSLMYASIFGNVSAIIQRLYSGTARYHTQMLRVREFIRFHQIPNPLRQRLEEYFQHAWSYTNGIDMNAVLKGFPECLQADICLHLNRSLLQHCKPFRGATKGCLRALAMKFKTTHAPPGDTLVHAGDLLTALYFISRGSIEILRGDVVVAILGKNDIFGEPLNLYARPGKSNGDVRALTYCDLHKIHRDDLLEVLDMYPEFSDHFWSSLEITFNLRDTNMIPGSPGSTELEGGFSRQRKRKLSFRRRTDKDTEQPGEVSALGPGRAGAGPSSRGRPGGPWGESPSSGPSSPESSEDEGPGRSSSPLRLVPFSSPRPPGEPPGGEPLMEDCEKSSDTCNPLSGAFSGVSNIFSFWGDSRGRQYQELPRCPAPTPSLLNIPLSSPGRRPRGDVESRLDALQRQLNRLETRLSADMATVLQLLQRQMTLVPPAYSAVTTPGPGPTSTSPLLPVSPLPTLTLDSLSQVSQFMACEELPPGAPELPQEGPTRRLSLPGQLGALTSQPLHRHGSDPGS
Take `Cc1cc(C(=O)CN2C(=O)NC3(CCCc4ccccc43)C2=O)c(C)n1C` (stereo not drawn): the “hERG current change (%, negative = inhibition) at 10uM” value turned out to be -13.5%.

For the compound `Cc1nc(NCCc2ccc(S(N)(=O)=O)cc2)c2c3c(sc2n1)CCC3`, the “hERG current change (%, negative = inhibition) at 10uM” value stood at 8.64%.

For `CCCCCCC1CC(/C(C)=N\NC(N)=O)OC1=O` (stereo not drawn), the “hERG current change (%, negative = inhibition) at 10uM” value is on record as -53%.

For the compound `COc1ccccc1NC(=O)CSc1nnc(C2CCCCC2)n1N`, the “hERG current change (%, negative = inhibition) at 10uM” value was 5.54%.

As to `CCCN1CCC(=O)N([C@H](CO)c2ccccc2)CC1`, the “hERG current change (%, negative = inhibition) at 10uM” value is recorded as 9.36%.

`O=C(Nc1ccc(Br)cn1)c1cccc2ccccc12`: the “hERG current change (%, negative = inhibition) at 10uM” value was 12.2%.

Regarding `COc1cc(OC)cc(-c2oc(=O)c3cc(OC)c(OC)cc3c2/C=C/c2ccc(F)cc2)c1`, the “hERG current change (%, negative = inhibition) at 10uM” value is reported as 4.91%.

As for `CCOC(=O)C1CCN(S(=O)(=O)c2ccc(OC)c(C(=O)N3CCCCC3)c2)CC1`, the “hERG current change (%, negative = inhibition) at 10uM” value is 12.5%.

Turning to `COCCNC(=O)CCCCCNS(=O)(=O)c1ccc(C)cc1`, the “hERG current change (%, negative = inhibition) at 10uM” value came to 8.18%.

As for `CCN(C(=O)COC(=O)c1cc(-c2ccccc2)nn1-c1ccccc1)C1CCS(=O)(=O)C1` (stereo not drawn), the “hERG current change (%, negative = inhibition) at 10uM” value is -12.8%.

Consider `CN1C[C@H](C(=O)N[C@]2(C)O[C@@]3(O)[C@@H]4CCCN4C(=O)[C@H](Cc4ccccc4)N3C2=O)CC2c3cccc4[nH]cc(c34)C[C@H]21.O=C(O)C(O)C(O)C(=O)O` (stereo partly drawn), for which the “hERG current change (%, negative = inhibition) at 10uM” value is 2.03%.

As to `O=C(NC1(c2ccccc2)CC1)C1CCC(=O)N(Cc2ccc(Cl)cc2)C1` (stereo not drawn), the “hERG current change (%, negative = inhibition) at 10uM” value was -24.1%.

Regarding `CCOC(=O)N1CCN(CC(O)COc2c(C)cccc2C)CC1.Cl` (stereo not drawn), the “hERG current change (%, negative = inhibition) at 10uM” value is listed as -15.7%.

`O=C(Cc1cn2ccsc2n1)Nc1nc2c(s1)CCCC2`: the “hERG current change (%, negative = inhibition) at 10uM” value was -0.221%.

As to `CCOP(=S)(OCC)Oc1cc(C)oc(=O)c1Cl`, the “hERG current change (%, negative = inhibition) at 10uM” value is given as 19.6%.

Turning to `CCOC(=O)Nc1ccc(S(=O)(=O)N2CCOCC2)cc1`, the “hERG current change (%, negative = inhibition) at 10uM” value was 6.38%.

`Brc1c(CSc2nc3ccccc3s2)nc2ncccn12`: the “hERG current change (%, negative = inhibition) at 10uM” value is given as -69.7%.

As to `O=C(COc1ccc([N+](=O)[O-])cc1)Nc1ccc(CN2CCOCC2)cc1`, the “hERG current change (%, negative = inhibition) at 10uM” value is -52.3%.

`COc1ccc(C(=O)C2CCCN(Cc3ccon3)C2)c(OC)c1` (stereo not drawn): the “hERG current change (%, negative = inhibition) at 10uM” value is -53.9%.

As to `CSc1cccc(NC(=S)N2CCC(N(C)C3CCCCC3C)CC2)c1` (stereo not drawn), the “hERG current change (%, negative = inhibition) at 10uM” value is on record as -58.2%.

Regarding `Cc1ccc(OCCCC(=O)Nc2cc(Cl)ccc2-n2cncn2)cc1`, the “hERG current change (%, negative = inhibition) at 10uM” value was -22.4%.

Consider `COc1ccccc1CNC(=O)C1(NC(=O)Nc2ccc(C)cc2)CCCCC1`, for which the “hERG current change (%, negative = inhibition) at 10uM” value was 30.7%.

As to `COc1cccc(CNC(=O)CCC2CCCN(C(=O)c3ccc(F)c(Cl)c3)C2)c1` (stereo not drawn), the “hERG current change (%, negative = inhibition) at 10uM” value is -16.6%.

For `Cc1nc2ccccc2nc1OCC(=O)Nc1cc(C(F)(F)F)ccc1N1CCOCC1`, the “hERG current change (%, negative = inhibition) at 10uM” value is given as 0.222%.

Regarding `COC(=O)CCC(=O)OC1(C)C(=O)C2=CN(C3CC3)C(c3ccc(OC)cc3)=CC2=C(Br)C1=O` (stereo not drawn), the “hERG current change (%, negative = inhibition) at 10uM” value amounted to 14.4%.

Take `COc1ccccc1NC(=O)N(Cc1ccco1)Cc1cc2ccc(C)c(C)c2[nH]c1=O`: the “hERG current change (%, negative = inhibition) at 10uM” value worked out at 8.85%.

Take `CC[C@H](C)[C@H](NC(N)=O)C(=O)NCCc1ccc(OC)c(OC)c1`: the “hERG current change (%, negative = inhibition) at 10uM” value was 20.1%.

Take `COCc1ccc(CN2CCCCC2C(=O)Nc2ccc(Oc3ccccc3)nc2)o1` (stereo not drawn): the “hERG current change (%, negative = inhibition) at 10uM” value was -0.373%.

As for `CCCCS(=O)CC(CS(=O)CCCC)OC(=O)c1ccccc1` (stereo not drawn), the “hERG current change (%, negative = inhibition) at 10uM” value is listed as -35.2%.

Take `COc1ccc(NC(C)=O)cc1C#N`: the “hERG current change (%, negative = inhibition) at 10uM” value was 19.3%.

As for `O=C(OCc1ccccc1Cl)C1CC(=O)N(Cc2ccco2)C1` (stereo not drawn), the “hERG current change (%, negative = inhibition) at 10uM” value is 11.4%.

Turning to `CN(C)CCn1c(C(=O)O)cc2ccccc21.Cl`, the “hERG current change (%, negative = inhibition) at 10uM” value is listed as 14.6%.

As to `COc1ccc(NC(=S)N2CCC(C(=O)c3ccc(OC)cc3)CC2)cc1`, the “hERG current change (%, negative = inhibition) at 10uM” value is reported as -45.4%.

On to `NC(=O)CC(NC(=O)c1cccc(Br)c1)c1ccc(NC2CCC2)c([N+](=O)[O-])c1` (stereo not drawn), for which the “hERG current change (%, negative = inhibition) at 10uM” value is -59.8%.

`CCC12CN(C(=O)c3ccc(C)cc3)CC(CC)(CN(C(=O)c3ccc(C)cc3)C1)C2=O`: the “hERG current change (%, negative = inhibition) at 10uM” value was -33.3%.

With `Cc1cc(C(=O)CN2C(=O)NC3(CCCCC3)C2=O)c(C)n1C`, the “hERG current change (%, negative = inhibition) at 10uM” value amounted to -10.3%.

On to `COc1ccc(C2=NOC(Cn3nc(C(=O)O)cc3-c3ccccc3)C2)cc1` (stereo not drawn), for which the “hERG current change (%, negative = inhibition) at 10uM” value was -10.3%.

For the compound `Cc1ccc(SCC(=O)NCc2ccncc2)cc1`, the “hERG current change (%, negative = inhibition) at 10uM” value is on record as -6.77%.

`CCS(=O)(=O)N1CCN(c2ncnc3sc(C)c(C)c23)CC1`: the “hERG current change (%, negative = inhibition) at 10uM” value was -53.7%.

With `CC(C)OCCCNC(=O)C1CCC(CNS(=O)(=O)c2ccccc2)CC1` (stereo not drawn), the “hERG current change (%, negative = inhibition) at 10uM” value is -7.62%.

`Cn1c2c(c(=O)n(C)c1=O)C(CC(=O)Nc1ccccc1)C(=O)N2` (stereo not drawn): the “hERG current change (%, negative = inhibition) at 10uM” value was 2.49%.

Turning to `CCOc1ccccc1N1CCN(Cc2cc3c(cc2[N+](=O)[O-])OCO3)CC1`, the “hERG current change (%, negative = inhibition) at 10uM” value is recorded as -20.6%.

For the compound `CCOc1ccc(CCN2C(=O)c3ccc(C(=O)O)cc3C2=O)cc1OCC`, the “hERG current change (%, negative = inhibition) at 10uM” value is on record as -3.15%.

As for `O=C(NCc1cccc(C(F)(F)F)c1)c1cc(-c2ccccc2)nn1CC1CC(c2cccnc2)=NO1` (stereo not drawn), the “hERG current change (%, negative = inhibition) at 10uM” value was -52.4%.

As to `Cc1c(NS(=O)(=O)c2ccc(Cl)c(C(=O)OCC(=O)NCc3ccco3)c2)c(=O)n(-c2ccccc2)n1C`, the “hERG current change (%, negative = inhibition) at 10uM” value is listed as -51.9%.

With `O=C(CSc1ccccn1)N1CCN(c2ncc(C(F)(F)F)cc2Cl)CC1`, the “hERG current change (%, negative = inhibition) at 10uM” value is -63.9%.

In the case of `Cc1ccc(C2CC(=O)C(C=NCCN3CCN(C(=S)Nc4ccccc4)CC3)=C(O)C2)cc1` (stereo not drawn), the “hERG current change (%, negative = inhibition) at 10uM” value was -26.4%.

For the compound `C=C(C)CSc1nnc(-c2ccccc2)n1N`, the “hERG current change (%, negative = inhibition) at 10uM” value was -1.72%.

`C(=C\c1ccccc1)/C=N/N1CCN(Cc2ccccc2)CC1`: the “hERG current change (%, negative = inhibition) at 10uM” value is recorded as 1.45%.

With `COC(=O)c1ccc(NC(=O)CSc2nc(N)c(NC(=O)c3ccc(Br)o3)c(=O)[nH]2)cc1`, the “hERG current change (%, negative = inhibition) at 10uM” value was determined as 20.8%.

Consider `CN(CC(=O)O/N=C(\N)c1ccccn1)S(=O)(=O)c1ccccc1`, for which the “hERG current change (%, negative = inhibition) at 10uM” value stood at -4.98%.

Turning to `O=C(NCc1ccccn1)Nc1cccc([N+](=O)[O-])c1`, the “hERG current change (%, negative = inhibition) at 10uM” value was found to be 11.6%.

As for `CC1(OC(=O)C2CCCC2)C(=O)C=C2C=C(c3ccsc3)N(C3CC3)C=C2C1=O` (stereo not drawn), the “hERG current change (%, negative = inhibition) at 10uM” value was 16.5%.

On to `Cc1cc(=O)n2nc(N3CCC(C(=O)NC(C)c4ccccc4)CC3)sc2n1` (stereo not drawn), for which the “hERG current change (%, negative = inhibition) at 10uM” value was 5.85%.

As to `CC(C)(CO)NC(=O)C(Cc1ccccc1)N1C(=O)c2ccccc2C1=O` (stereo not drawn), the “hERG current change (%, negative = inhibition) at 10uM” value turned out to be 17%.

Regarding `CC(=O)Nc1nc(CC(C)C)cc(-c2ccccc2)c1C#N`, the “hERG current change (%, negative = inhibition) at 10uM” value is on record as 4.98%.

Regarding `NC(=O)c1cc2n(n1)C(C(F)(F)F)CC(c1ccco1)N2` (stereo not drawn), the “hERG current change (%, negative = inhibition) at 10uM” value was -7.54%.
